# Test results as given in PubChem BioAssay AID1159580 (chemical genetic matrix, 2015).
# The whole screen tested about 5,500 compounds, of which about 2,000 (36%) were called active. Inconclusive results (about 18%) are left out. This is one part of the list. A number with no mark means an inactive call. Cut-off read from the data, not from the text of the source: active = normalized growth mostly below about 0.91 (no sharp cut-off); inconclusive = no clear call, values can overlap the other calls; inactive = mostly above about 0.92.
# Assay: chemical genetic growth profiling, strain panel (AID 1159580);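 note: tested at 20 µM; growth read once vehicle control cultures reached saturation at 30 °C; 1 = growth at the plate median or of vehicle wells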
# Conditions: S. cerevisiae deletion strains, growth OD
structure (smiles),measurement,setting,value
Cc1ccc(NC(=S)NNC(C)(C)C)cc1,normalized growth,"locus YAL013W, strain DEP1, stronger effect = lower value",0.991
same,normalized growth,"locus YBR229C, strain ROT2, stronger effect = lower value",0.963
same,normalized growth,"locus YCL061C, strain MRC1, stronger effect = lower value",0.972
same,normalized growth,"locus YDL101C, strain DUN1, stronger effect = lower value",0.971
same,normalized growth,"locus YDR150W, strain NUM1, stronger effect = lower value",0.898
same,normalized growth,"locus YEL061C, strain CIN8, stronger effect = lower value",0.838 (active)
same,normalized growth,"locus YGR078C, strain PAC10, stronger effect = lower value",0.997
same,normalized growth,"locus YHR030C, strain SLT2, stronger effect = lower value",0.721
same,normalized growth,"locus YHR087W, strain rtc3, stronger effect = lower value",1.01
same,normalized growth,"locus YJR043C, strain POL32, stronger effect = lower value",0.99
same,normalized growth,"locus YJR075W, strain HOC1, stronger effect = lower value",1.06
same,normalized growth,"locus YLR039C, strain RIC1, stronger effect = lower value",0.654 (active)
same,normalized growth,"locus YLR058C, strain SHM2 (second series), stronger effect = lower value",1
same,normalized growth,"locus YLR085C, strain ARP6, stronger effect = lower value",0.488 (active)
same,normalized growth,"locus YLR262C, strain YPT6, stronger effect = lower value",0.795 (active)
same,normalized growth,"locus YML094W, strain GIM5, stronger effect = lower value",0.827 (active)
same,normalized growth,"locus YMR219W, strain ESC1, stronger effect = lower value",1.01
same,normalized growth,"locus YMR263W, strain SAP30, stronger effect = lower value",1.03
same,normalized growth,"locus YNL128W, strain TEP1, stronger effect = lower value",0.94
same,normalized growth,"locus YNL153C, strain GIM3, stronger effect = lower value",0.955
same,normalized growth,"locus YNL298W, strain CLA4 (second series), stronger effect = lower value",0.675 (active)
same,normalized growth,"locus YNL322C, strain KRE1, stronger effect = lower value",1.02
same,normalized growth,"locus YNR030W, strain Alg12, stronger effect = lower value",0.787 (active)
same,normalized growth,"locus YOL006C, strain TOP1, stronger effect = lower value",0.193 (active)
same,normalized growth,"locus YPL055C, strain LGE1, stronger effect = lower value",0.894
same,normalized growth,"locus YPL241C, strain CIN2, stronger effect = lower value",0.913
same,normalized growth,"locus YPR135W, strain CTF4, stronger effect = lower value",0.646 (active)
